Screens from PubChem BioAssay.
FAK blocker: inhibitors of human focal adhesion kinase; Q05397; hit rate 0.84% among 97,000; biochemical FAK kinase activity assay; inhibition, %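 (tested at 7 µM)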; AID 727; in the data active = inhibition above about 19%;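 also: 0% = DMSO and 100% = reference compound high control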
Target sequence (Q05397 whole entry, looked up): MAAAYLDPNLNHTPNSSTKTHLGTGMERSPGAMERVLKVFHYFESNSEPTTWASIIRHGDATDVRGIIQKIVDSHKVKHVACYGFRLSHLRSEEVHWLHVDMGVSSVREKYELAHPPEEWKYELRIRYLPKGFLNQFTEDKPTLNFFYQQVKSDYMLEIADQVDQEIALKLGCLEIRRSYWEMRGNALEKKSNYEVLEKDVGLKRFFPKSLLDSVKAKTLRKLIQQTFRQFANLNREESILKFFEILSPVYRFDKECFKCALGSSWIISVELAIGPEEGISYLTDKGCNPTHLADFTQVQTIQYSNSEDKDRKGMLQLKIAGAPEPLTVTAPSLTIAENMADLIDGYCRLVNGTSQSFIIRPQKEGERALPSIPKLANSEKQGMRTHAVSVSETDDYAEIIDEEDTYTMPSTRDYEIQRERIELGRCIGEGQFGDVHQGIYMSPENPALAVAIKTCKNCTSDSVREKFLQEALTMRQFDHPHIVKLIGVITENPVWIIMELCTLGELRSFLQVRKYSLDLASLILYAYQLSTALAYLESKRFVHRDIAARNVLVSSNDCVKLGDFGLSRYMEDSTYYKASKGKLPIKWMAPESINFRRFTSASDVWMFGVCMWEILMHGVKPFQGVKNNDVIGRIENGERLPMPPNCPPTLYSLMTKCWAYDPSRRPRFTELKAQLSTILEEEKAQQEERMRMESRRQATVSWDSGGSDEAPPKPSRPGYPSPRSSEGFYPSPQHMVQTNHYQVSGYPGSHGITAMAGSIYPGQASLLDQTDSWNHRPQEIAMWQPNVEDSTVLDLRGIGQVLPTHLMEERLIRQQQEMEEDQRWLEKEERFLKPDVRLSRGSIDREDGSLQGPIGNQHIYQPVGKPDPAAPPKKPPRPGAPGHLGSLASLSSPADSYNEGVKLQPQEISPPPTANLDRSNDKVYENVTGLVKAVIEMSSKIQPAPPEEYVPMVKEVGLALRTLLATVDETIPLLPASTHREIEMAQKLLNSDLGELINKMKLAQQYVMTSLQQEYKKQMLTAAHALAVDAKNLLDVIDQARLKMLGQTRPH
CD11b adhes inh: blocks human CD11b/CD18 adhesion to fibrinogen; P05107+P11215; K562 CD11b/CD18 adhesion to fibrinogen, ATPlite luminescence; Mn2+ added to activate the integrin; inhibition, % at 10 µM; hit rate 0.54% among 93,000;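 active = primary inhibition of 50% or more at 10 µM, then 40% or more on retest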
Pyk2 oligo antag: antagonists of human Pyk2 oligomerization; Q14289; Q293 cells, Pyk2 FERM NanoBiT luminescence; hits give low values; z-score (the deposit names both 25 µM and 10 µM); hit rate 0.83% among 99,000; AID 1347419;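 active = Z-score of -3 or lower, scaled per plate to the spread of control and sample wells; inactive = z-score above -3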;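 also: negative z-score means lost luminescence so less FERM oligomerization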
Mac1 fbg enh: enhancers of human CD11b/CD18 binding to fibrinogen; P05107+P11215; AID 1499; hit rate 0.07% among 93,000; K562 CD11b/CD18 adhesion to fibrinogen, ATPlite luminescence; activation, % at 10 µM;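 active = 10 µM primary screen giving 50% or more activity, confirmed by 40% or more on retest at that dose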
* marks the source's active call; other numbers are inactive results; . = not tested or not shown. Only some compounds are listed: those with a hit (about 1.8% of all), similar ones and a draw of the others.

SMILES	FAK blocker	CD11b adhes inh	Pyk2 oligo antag	Mac1 fbg enh
Cc1ccc(-c2nc(-c3ccccn3)no2)cc1	9	91*	-0.75	-9
O=C(NCCSCc1ccccc1)c1ccc(C2SCC(=O)N2Cc2ccccc2)cc1 (stereo not drawn)	-1	17	-0.78	-2
Cc1cc(C)c(NC(=O)c2ccc(CNS(=O)(=O)c3cc(C(F)(F)F)ccc3Cl)cc2)c(C)c1	.	0	.	-1
COc1cc(C)c(Br)cc1S(=O)(=O)NCc1ccccc1	-3	-17	2.4	6
O=C(Nc1cccc2ccccc12)N1CCN(c2ccccc2)CC1	0	-13	-3.8*	4
Cn1c2c(c(=O)n(C)c1=O)C(C(F)(F)F)(C(F)(F)F)N=C(c1ccc(Cl)cc1)N2	-4	.	-3.3*	.
CC(=O)Nc1ccc(OCC(O)CN2C(C)(C)CC(O)CC2(C)C)cc1 (stereo not drawn)	.	-6	.	2
Cc1ccccc1Nc1nc(N)nc(CSc2nc3ccccc3c(=O)n2CCCO)n1	.	-5	-1.2	-1
Cc1ccc(Sc2ccc(N)cc2C#N)cc1	-5	.	0.44	.
Cc1ccc(S(=O)(=O)NC(C(=O)Oc2ccc3c(C(F)(F)F)cc(=O)oc3c2)c2ccccc2)cc1 (stereo not drawn)	.	57*	.	-6
CCOC(=O)c1c2c(n(C)c1COC)C(=O)C(=O)c1ccc(Br)cc1-2	52*	.	.	.
C/C(=N\NC(=O)COc1ccc(C#N)cc1)c1ccccc1OC(F)F	.	-3	.	2
c1cnc(N2CCN(Cc3c[nH]c4ccccc34)CC2)nc1	0	-7	0.43	-1
Cc1ccc(S(=O)(=O)N[C@H](C(=O)OCC(=O)N2N=C(c3ccc(Cl)cc3)CC2c2ccco2)C(C)C)cc1 (stereo partly drawn)	.	-11	.	-1
O=C(Nc1nc(-c2ccccc2)cs1)C1CCCCN1S(=O)(=O)c1ccccc1 (stereo not drawn)	0	3	-3.7*	16
Cc1ccc(C(C)C)c(OCCNC(=S)Nc2cccc3ccccc23)c1	-2	18	-0.76	-10
O=C(Nc1ccncc1)c1ccc2c(c1)C(=O)N(C1CCCCC1)C2=O	2	86*	-1.9	-7
CCN(CC)S(=O)(=O)c1cc([N+](=O)[O-])ccc1NNC(=O)Nc1ccc(Cl)c(Cl)c1	13	99*	-0.66	-5
Cc1n[nH]c(C)c1Sc1ccccc1N=Cc1cc(Cl)cc([N+](=O)[O-])c1O	-1	57*	-0.52	-6
CC(C)OCCCNc1ncnc2c1[nH]c1ccccc12	7	84*	-0.23	-9
COc1cccc(C(=O)N(Cc2ccccc2)Cc2cc3cc4c(cc3[nH]c2=O)OCCO4)c1	2	.	-3.3*	.
Cc1sc2ncnc(N3CCCCC3)c2c1C	1	10	0.73	-2
Fc1ccc(Sc2cc(Cl)c(-c3ccccc3)nn2)cc1	4	.	-3.5*	.
Fc1ccc(Sc2nc(-c3ccccc3)nnc2C(F)(F)F)cc1	-11	18	-0.86	1
S=C(Nc1ccccc1)N1N=CCC1c1ccccc1 (stereo not drawn)	9	72*	-0.34	-4
SMILES	FAK blocker	CD11b adhes inh	Pyk2 oligo antag	Mac1 fbg enh
COc1ccc(/C=N/NC(=O)c2ccn[nH]2)cc1COc1ccc(F)cc1	10	2	-3.2*	-4
CC(C)(C)n1nnnc1C(c1cccc(C#N)c1)N1CCC(Cc2ccccc2)CC1 (stereo not drawn)	2	.	-0.51	.
COc1ccc(CC(=O)Nc2cccc(-c3nnc(-c4ccccc4)o3)c2)cc1OC	-3	42	-3.6*	7
COC(=O)c1sc(S(=O)(=O)Nc2ccc(Br)cc2)c(C(=O)OC)c1C	.	91*	.	-7
O=C(Oc1ccc(-c2cnc3ccccc3n2)cc1)c1cccc([N+](=O)[O-])c1	0	-25	1.2	0
COc1ccc(NC(=O)Cn2cc(C(=O)c3ccco3)c3ccccc32)cc1	3	-2	-3*	-1
CCCOc1ccc(C2C(C(=O)OC)=CN(CCOC)C=C2C(=O)OC)cc1	-5	.	-3.5*	.
CC1=C/C(=N\OS(=O)(=O)c2ccccc2)C(C)=CC1=O	-1	97*	-0.88	-9
COc1ccc(CC(=O)Nc2cccc(-c3nnc(-c4ccc(C)cc4)o3)c2)cc1OC	.	.	-2.5	.
COc1ccc2cc3cc(C(=O)Nc4cc(OC)c(OC)c(OC)c4)oc3nc2c1	0	8	-1.7	9
Cc1cc(C(=O)NCCC(c2ccccc2)c2ccccc2)c(C)o1	2	8	-1.1	1
COc1ccc(OC)c(NC(=O)CN2C(=O)NC3(CCOc4ccccc43)C2=O)c1 (stereo not drawn)	1	-1	-0.45	-1
CCCCNc1cc(C)nc(NCc2ccccc2)n1	2	85*	1.9	-13
COc1ccc(C2CC(c3cccs3)=NN2c2nc(-c3ccccc3)cs2)cc1OC (stereo not drawn)	-4	-29	-0.22	18
CCc1cc(C(=O)COc2ccccc2F)c(O)cc1O	2	84*	-1.6	-8
Clc1cccc(-c2nc(-c3ccccn3)no2)c1	0	49	-0.76	-4
CCN1/C(=C2\SC(=S)N(Cc3ccccc3)C2=O)Sc2ccccc21	.	0	.	28
Cc1ccc(N(CC(=O)Nc2ccc3c(c2)OCCO3)S(=O)(=O)c2c(C)noc2C)cc1	-4	-18	-2.1	-4
CCOC(=O)CSc1nc(N)c(C#N)c(-c2cccs2)c1C#N	-3	.	-1.3	.
CC(=O)NC(=S)Nc1ccc(NC(=O)COc2ccc(Cl)cc2Cl)cc1	-1	12	3.8	53*
O=C1Nc2cc(Cl)c(Cl)cc2N(O)N1c1ccc(Cl)c(Cl)c1	-2	2	-0.04	3
Fc1ccccc1NC(=S)NNc1ncc(C(F)(F)F)cc1Cl	-1	81*	0.1	-11
O=C(CCN1C(=O)c2ccccc2C1=O)N1CCN(Cc2ccccc2)CC1	-2	.	0.34	.
C/C(=N\NC(=O)CC1N=C(Cc2ccccc2)NNC1=O)c1ccc(Cl)cc1Cl (stereo not drawn)	-1	9	0.65	7
Cc1nn(Cc2ccccc2Cl)c(C)c1C(=O)Nc1nnc(C2CC2)s1	-2	12	-0.41	54*
SMILES	FAK blocker	CD11b adhes inh	Pyk2 oligo antag	Mac1 fbg enh
CCOc1ccc(-n2c(-c3ccccc3)c[n+]3c2CCCCC3)cc1	.	80*	.	-4
Cc1cc(NC(=O)CSc2nc(CC(C)(C)C)nc3c2c(=O)n(C)c(=O)n3C)no1	2	-6	.	0
Clc1cc(Cl)cc(CSc2nnc(-c3sccc3-n3cccc3)o2)c1	-5	.	-1.6	.
N#Cc1ccccc1CN1C(=O)S/C(=C/c2cccn2-c2ccc(C(=O)O)cc2)C1=O	-6	12	-3.2*	-2
O=C(O)CC(Cc1ccc(Cl)cc1)C(=O)NCc1ccccc1 (stereo not drawn)	.	4	.	3
CCc1nc(SCC(=O)Nc2nnc(CC)s2)c2c(C)c(C)sc2n1	0	-16	-2.1	72
Cn1nc(C(C)(C)C)cc1C(=O)NCc1ccc(N2CCCC2=O)cc1	.	84*	0.76	-6
